Screens deposited in PubChem by National Center for Advancing Translational Sciences (NCATS).
Pf growth 96h: inhibits malaria parasite growth, 96 h; P. falciparum luciferase reporter growth, 96 h; 320,000 tested, 6.9% active; AID 504834; Potency, µM (series often up to 28.7 µM), usual class: inhibitors
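96 h incubation, 37 C, 5% CO2, of luciferase-reporter P. falciparum-infected RBCs (2% hematocrit, 0.05% parasitemia final) with test compounds; endpoint luminescence.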
LmPK inhibitor: blocks Leishmania mexicana pyruvate kinase activity. Q27686. purified LmPK, Kinase-Glo ATP luminescence, 1 h. Potency, µM (titrated, usually from 57.5 µM), usual class: inhibitors. 290,000 tested, 0.37% active. AID 1721
Target sequence (Q27686 whole entry, looked up): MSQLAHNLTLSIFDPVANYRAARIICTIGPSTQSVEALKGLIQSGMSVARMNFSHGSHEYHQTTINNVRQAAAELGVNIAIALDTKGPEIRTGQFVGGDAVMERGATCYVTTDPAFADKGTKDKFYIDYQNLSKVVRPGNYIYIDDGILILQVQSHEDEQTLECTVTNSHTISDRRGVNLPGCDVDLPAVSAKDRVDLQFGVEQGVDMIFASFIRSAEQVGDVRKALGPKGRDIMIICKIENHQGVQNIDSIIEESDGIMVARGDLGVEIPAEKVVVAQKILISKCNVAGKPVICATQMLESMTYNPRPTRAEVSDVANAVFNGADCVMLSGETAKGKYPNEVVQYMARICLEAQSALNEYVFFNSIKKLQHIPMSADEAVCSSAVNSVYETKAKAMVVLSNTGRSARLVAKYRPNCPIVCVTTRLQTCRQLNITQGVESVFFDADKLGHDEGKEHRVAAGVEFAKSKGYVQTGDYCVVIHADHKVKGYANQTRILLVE
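Pyruvate kinase activity monitored as ATP production (luciferase luminescence). Conditions: 0.1 nM enzyme, 0.5 mM PEP, 0.1 mM ADP, 1 h, RT; normalized against uninhibited and no-enzyme wells.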
Pf growth 48h: P. falciparum growth inhibition at 48 hours (one generation) | Potency, µM (highest dose often 28.7 µM), most hits filed as inhibitors | AID 504832 | 310,000 tested, 5.9% active | P. falciparum luciferase growth in erythrocytes, 48 h
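Read-out is firefly luciferase luminescence from an integrated reporter in P. falciparum, so falling signal marks reduced parasite growth. Infected erythrocytes were at 2% hematocrit and 0.1% parasitemia (final) in Albumax-supplemented RPMI 1640.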
Shiga inhibitor: inhibitors of Shiga toxin in Vero cells; Vero cells, Shiga toxin protein synthesis inhibition reporter; AID 2315; 290,000 tested, 9.2% active; inhibition, % at 38.7 µM; in the data active means inhibition mostly above about 28%, no sharp cut-off; inactive means mostly below about 43%
CHX counter: affects cycloheximide protein synthesis inhibition readout, counter-screen; cell reporter, cycloheximide protein synthesis inhibition counterscreen; AID 2314; max response, %; 300,000 tested, 12% active; in the data active means max response mostly above about 13%, no sharp cut-off; inactive means mostly below about 14%; further: read at 38.3 µM for the half of the compounds with a filed dose
Numbers stand for hits; . = inactive; ? = inconclusive; / = no result given; [ ] = dose if it differs, or a comment. In the library only some 22% were active in any assay of this set; here they are far more common. Unless noted, the call rests on the fitted dose curve; in most records, active means well fitted inhibition curve with a large enough effect; inconclusive means small, poorly fitted or top-dose-only effect, or another doubt; inactive means no such curve, though single readings can be large or run the other way.

SMILES	Pf growth 96h	LmPK inhibitor	Pf growth 48h	Shiga inhibitor	CHX counter
COc1ccc(NC(=O)CC2CCCCC2)cc1OC	2.6µM	.	3.3µM	.	27
Cc1csc(CNC(=O)CC2C(=O)NCCN2Cc2ccc(F)cc2Cl)n1 (configuration not stated)	.	.	.	.	.
Cc1cccc(C(=O)NNC(=O)c2ccccc2Br)c1	.	.	.	.	.
Cc1cc(NC(=O)c2cc3cccc([N+](=O)[O-])c3[nH]2)ccc1F	?	.	?	85.8	55.6
CN1CCC(C2(O)c3ccccc3CCc3ccccc32)CC1	.	.	.	58.3	34.5
CC(=NCCO)c1c(O)n(C2CCCCC2)c(=O)[nH]c1=O	.[5.75 µM]	.	.	.	.
COc1cccc2cc(C(=O)N3CCc4ccccc4C3)c(=O)oc12	.	.	/	.	24
O=C(N=C1c2ccccc2CN1c1cccc(Cl)c1)c1cccnc1	.	.	.	26.3	33.5
CCOc1cccc2cc(C(=O)NCc3ccc(C)cc3)c(=N)oc12	.	.	.	.	.
COC(=O)c1ccc(OCCOc2ccccc2)cc1	.	.	/	59	22
O=C(NC1CCCC1)c1cc(-c2cccc(Cl)c2)on1	?	.	.	131.0	37.1
CC(=O)N1CCOc2ccc(S(=O)(=O)NCC3CCC(C(=O)Nc4ncccc4C)CC3)cc21 (configuration not stated)	?	.	.	.	.
O=C(COc1ccccc1)Nc1ccc2c(c1)nc1n2CCSC1	.[5.75 µM]	.	.	.	24
O=c1[nH]c(C2CCN(S(=O)(=O)Cc3ccccc3)CC2)nc2c1nnn2Cc1ccccc1	.	.	9.3µM	.	.
CCCN(CC(=O)Nc1ccccc1C)C(=O)COc1c(Cl)cccc1Cl	?	/	.	/	/
Cc1ccc(NC(=O)c2c(C)noc2C)cc1	/	.	.	.	.
COCCn1c(SCC(=O)c2ccc3c(c2)OCCO3)nnc1-c1ccco1	.	.	.	.	.
CCOC(=O)N1CCN(C(=O)c2ccc3c(c2)sc2nc(-c4ccccc4)cn23)CC1	.	.	.	42.5	53.5
O=S(=O)(NCCc1ccc2c(c1)OCCO2)c1cccs1	.	.	.	.	18.8
Cc1ccc(C(=O)Nc2onc(C)c2C#N)cc1	.	.	.	.	12.3
Cc1c(C(C)(C)C)s/c(=N/S(=O)(=O)c2ccccc2)n1C	.	.	?	.	.
C/C(=N\NC(=O)c1ccccc1O)c1c(O)n(C2CCCCC2)c(=O)[nH]c1=O	?	.	?	41	23
CCCCC[n+]1ccn(C2=C([O-])c3ccccc3C(=O)/C2=N\S(=O)(=O)c2ccccc2)c1	5.9µM	.	2.9µM	.	.
O=c1[nH]c(C2CCN(S(=O)(=O)c3cccc([N+](=O)[O-])c3)CC2)nc2c1nnn2Cc1ccccc1	.	.	8.3µM	.	.
Cc1cccc(C(=O)n2c(=S)nc3cc(C)ccn32)c1	.	11.2µM	.	125.5	46.0
SMILES	Pf growth 96h	LmPK inhibitor	Pf growth 48h	Shiga inhibitor	CHX counter
NNC(=O)CP(=O)(c1ccccc1)c1ccccc1	.	/	.	/	/
O=S(=O)(NCCc1ccccc1)c1cccs1	.	.	.	.	.
O=C(NC1CCCCC1)c1cc(-c2cccc(Cl)c2)on1	?	.	.	39.4	26.9
O=C1CC(N2CCOCC2)C(=O)N1Cc1ccc(N2CCCC2=O)cc1 (configuration not stated)	.	.	/	.	.
COc1ccc(NC(=O)c2ccc(-c3ccccc3Cl)o2)cc1	.	.	.	.	43
COc1cc(/C=N/NC(N)=O)ccc1OCC(=O)Nc1cc(C)c(C)cc1Br	.	.	.	.	.
CCOP(=O)(OCC)c1nc(-c2ccc(Br)cc2)oc1N1CCCCC1	.	.	10µM	.	.
Cc1cc(C)c(NC(=O)CS(=O)CC(=O)NC2CCCc3ccccc32)c(C)c1 (configuration not stated)	10.4µM	.	.	.	.
Nc1cc(N)nc(SCCOc2ccccc2)n1	.	.	.	55	36
COc1ccccc1C(=O)NCCNc1ccc([N+](=O)[O-])cc1Cl	?	.	?	.	.
CCOC(=O)c1c(NC(=O)CSc2nnc(CNc3ccc(F)cc3)o2)sc(C(C)=O)c1C	1.65µM	.	.	.	.
Fc1ccc2nc(Nc3nc4c(F)cc(F)cc4s3)sc2c1	10.4µM	.	.	.	.
O=C(Nc1nccs1)c1sc2ccccc2c1Cl	.	.	.	78	30
O=C(CSc1nc2ccccc2[nH]1)NCc1ccco1	.	.	.	.	.
Cc1ccccc1CN1CCNC(=O)C1CC(=O)NC1CCCCCCC1 (configuration not stated)	2.6µM	.	?	.	.
CCC(C(=O)NC(C)(C)C)N(Cc1ccco1)C(=O)CNS(=O)(=O)c1ccc(OC)cc1 (configuration not stated)	.	.	.	.	.
Cc1ccc(NC(=O)COC(=O)C2CC2(Cl)Cl)cc1C (configuration not stated)	.	.	.	.	31
COc1cc(CCCN2C(=S)NC[C@@H]2CC2CCCCC2)cc(OC)c1OC	?	.	?	.	.
COc1ccc(NC(=O)CSc2nc3sc4c(c3c(=O)n2-c2ccc(OC)cc2)CCN(C)C4)cc1	?	.	?	.	.
CC(=O)Nc1ccc(NC(=S)NC(=O)c2cc3ccccc3o2)cc1	.	.	.	.	.
CCCCC[n+]1ccn(-c2nc3ccccc3nc2[N-]S(=O)(=O)c2ccc(C)cc2)c1	?	.	.	.	.
CN(CC(=O)Nc1cccc(F)c1)CC(=O)Nc1cccc(S(=O)(=O)N2CCCCC2)c1	?	/	11.7µM	/	/
Cc1nc2c(C(=O)Nc3ccc(N4CCCC(O)C4)cc3)snc2c(=O)[nH]1 (configuration not stated)	?	.	1.7µM	.	.
Cn1cnnc1SCC(=O)Nc1ccc(Cl)c(S(=O)(=O)N2CCOCC2)c1	?	.	.	.	.
Cc1ccnc(NC(=O)CCC(=O)N(CC(=O)NC(C)(C)C)c2ccc3c(c2)OCO3)c1	?	.	.	.	.
SMILES	Pf growth 96h	LmPK inhibitor	Pf growth 48h	Shiga inhibitor	CHX counter
CC1=C(C)[N+](=O)C2(O)CCCCC2(C)N1[O-] (configuration not stated)	.	.	.	.	.
O=S(=O)(Nc1ccc(-c2nc3cccnc3s2)cc1)c1ccc(Cl)s1	.	.	.	16.2	32.9
O=C(N/N=C/C(Br)=C/c1ccccc1)c1cc(-c2ccco2)[nH]n1	.	.	.	39	.
COc1ccccc1OCCC(=O)Nc1cccc(S(=O)(=O)N2CCOCC2)c1	?	/	.	/	/
CNC(=S)NCCCCc1cnc[nH]1	/	/	/	.	.
O=C(COC(=O)C1CCCCC1C(=O)N1CCc2ccccc21)NCc1ccco1 (configuration not stated)	.	.	11.7µM	.	.
CC[C@H](C)[C@H](NC(=O)[C@H](Cc1cnc[nH]1)NC(=O)[C@@H](NC(=O)[C@H](CCCNC(=N)N)NC(=O)[C@H](CCCCN)NC(=O)[C@H](CCCNC(=N)N)NC(=O)[C@H](CCCCN)NC(=O)[C@@H](N)CC(N)=O)[C@@H](C)CC)C(=O)NCC(=O)N1CCC[C@H]1C(=O)NCC(=O)N[C@@H](CCCNC(=N)N)C(=O)N[C@@H](C)C(=O)N[C@@H](Cc1ccccc1)C(=O)N[C@@H](Cc1ccc(O)cc1)C(=O)N[C@H](C(=O)N[C@H](C(=O)N[C@@H](CCCCN)C(=O)N[C@@H](CC(N)=O)C(=O)N[C@H](C(=O)N[C@H](C(=O)NCC(=O)N[C@H](C(=O)N[C@H](C(=O)N[C@@H](CS)C(=O)O)[C@@H](C)CC)[C@@H](C)O)[C@@H](C)CC)[C@@H](C)CC)[C@@H](C)O)[C@@H](C)O	/	/	/	.	.
CCCC[n+]1ccn(C2=C([O-])c3ccccc3C(=O)/C2=N\S(=O)(=O)c2ccccc2)c1	8.3µM	.	1.9µM	.	.
Cc1cccc(C(=O)Nc2ccn(C)n2)c1	.	/	.	/	/
